Publication PMC10163288
Only a sample is shown. The true hit rate is not given.

B1: il10ra_site1_normal_mot_39ab2cb694c8b9c1dc7e65c0d672c93e_0001_000000036_0001_53_65_H_._HHH_b2_05692_af2_0001_0000600025_0000002_0 (protein)
chain: SSSSDEEEEELRELVEEVERLIERNDREEALRVAAEALRLAFRARNPEVLQLLWELAKLLSSSSS
B2: il10ra_site1_sap_13_mot_8756ee2cf497b5429c717dfc0c0bcfd6_0001_000000186_0001_1_13_H_._HHH_b2_05518_af2_0001_0000600027_0000001_0_0001 (protein)
chain: SSSSDLEELARAAVRLIEQAIEWGDEERAKFALLALEMAAEETNDPELRELLEELEKLLRGSSSS
B3: il10ra_site1_sap_25_mot_HHH_b1_08133_000000195_0001_1_19_H_._HHH_b1_03607_0001_0000200023_0000001_0_0001_af2pred_0001 (protein)
chain: SSSSSEEVEELEEEARELIKRNDPEEVLKIIRRLARLAFRLNDPEISKIAIELAELLKKLDSSSS
B4: il10ra_site1_normal_mot_HHH_b2_02337_000000026_0001_38_52_H_._HHH_b2_04211_af2_0001_0000300011_0000002_0 (protein)
chain: SSSSDEEREEIEELIKEFEELLERGDREEAVRVVTEALQFALKLGDQELLKRIWELVKSLSSSSS
B5: il10ra_site1_sap_17_mot_HHH_b1_06914_000000280_0001_1_18_H_._HHH_b2_08155_0001_0000100009_0000001_0_0001 (protein)
chain: SSSSDEANERVWELLREALHIDDPEEAREVVEEAAEIAEERNNRVLLHNIRFLLRQLEKGSSSSS
B6: il10ra_site1_sap_23_mot_HHH_b1_08616_000000009_0001_1_19_H_._HHH_b2_04715_af2_0001_0000100004_0000001_0_0001 (protein)
chain: SSSSSDQEEQLIRALLWFAEWTSNPTARRLMLEQAERHARELGNEELREEVERVEKELEESSSSS
B7: il10ra_site1_normal_mot_HHH_b1_05056_000000217_0001_1_20_H_._HHH_b2_03866_0001_0000200011_0000001_0 (protein)
chain: SSSSSSEEREEVEELLEEAEHVDDLRELARILAEAVRFAYEGKDEEALQLVWEVVRRLFSSSSSS
B8: il10ra_site1_sap_16_mot_HHH_b2_00943_af2_000000149_0001_1_17_H_._HHH_b1_06222_0001_0000300032_0000001_0_0001_af2pred_dldesign_0_af2pred (protein)
chain: SSSSSPENEELVRLIREVAELLYDGKPEEAREKLKEAEELTEKLGDEIFKRNIELLRKELESSSS
B9: il10ra_site1_sap_16_mot_HHH_b1_06789_af2_000000041_0001_1_20_H_._HHH_b1_04240_af2_0001_0000500015_0000001_0_0001 (protein)
chain: SSSSSDEEYEEEVERLLEEAEKIPDPREAAEVLLKALRVALRGNDPELLHLVWEVLEEISSSSSS
B10: il10ra_site1_normal_mot_HHH_b1_06057_000000129_0001_22_38_H_._HHH_b2_05766_0001_0000200026_0000001_0 (protein)
chain: SSSSDRTARWSVEFALRVAEELAKRDPERARELLEHLAELLKEARDEELLEEVERLLEEIGSSSS

target: il10ra, Q13651; assay: yeast display titration
Sequence (Q13651 whole entry): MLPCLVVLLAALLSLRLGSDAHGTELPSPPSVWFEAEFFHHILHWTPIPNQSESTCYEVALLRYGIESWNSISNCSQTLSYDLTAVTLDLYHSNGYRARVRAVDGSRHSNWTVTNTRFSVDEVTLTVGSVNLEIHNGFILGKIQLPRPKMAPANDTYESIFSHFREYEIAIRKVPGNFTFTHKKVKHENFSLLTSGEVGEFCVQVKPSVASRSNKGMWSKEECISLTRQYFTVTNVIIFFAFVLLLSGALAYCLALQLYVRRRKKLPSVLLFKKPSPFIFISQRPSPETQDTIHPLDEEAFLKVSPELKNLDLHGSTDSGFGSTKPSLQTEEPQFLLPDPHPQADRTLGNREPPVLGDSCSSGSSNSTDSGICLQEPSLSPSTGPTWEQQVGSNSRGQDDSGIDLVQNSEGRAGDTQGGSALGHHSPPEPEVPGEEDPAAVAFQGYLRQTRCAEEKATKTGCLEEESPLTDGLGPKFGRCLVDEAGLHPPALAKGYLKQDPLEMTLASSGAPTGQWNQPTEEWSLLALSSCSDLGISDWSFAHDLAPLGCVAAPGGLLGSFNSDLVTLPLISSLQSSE

Apparent Kd, inactive:
B1 no binding seen
B2 no binding seen
B3 > 233 nM
B4 no binding seen
B5 no binding seen
B6 no binding seen
B7 no binding seen
B8 no binding seen
B9 no binding seen
B10 no binding seen
